# Experimental data published in PubChem BioAssay (EPA / NIEHS).
# Several values for one entry are separate records, joined by “and”; a condition that tells them apart may be missing. Equal values may be shown once. Results filed as inconclusive are left out. Activity calls are given as the source filed them. Rule for the calls, unless noted: active = hit-call score of the fitted dose curve at least 0.9, where 1 is the maximum; inconclusive = response in the unintended direction; inactive = score below 0.9.
# Experiments:
# [1] = ATG_TAL_CIS: Attagene CIS-FACTORIAL HepG2 Assay for human TAL Basal Promoter (AID 2282966; active = hit-call score of the fitted dose curve at least 0.9, where 1 is the maximum; inactive = score below 0.9;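 note: background control endpoint measuring basal TAL promoter reporter mRNA not a specific factor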); conditions: HepG2 Attagene cis-factorial TAL promoter reporter; actives raise or lower the signal
# Procedure, shortened: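 RT-PCR plus capillary electrophoresis quantifies reporter mRNA induction in transiently transfected HepG2 cells after 24 h chemical treatment. DMSO serves as negative control and baseline for bidirectional fitting.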
# [2] = ATG_TGFb_CIS: Attagene CIS-FACTORIAL HepG2 Assay for human Transforming Growth Factor (TGF) (AID 2282967; active = hit-call score of the fitted dose curve at least 0.9, where 1 is the maximum; inactive = score below 0.9); conditions: HepG2 Attagene CIS TGFb reporter, mRNA transcription; actives raise or lower the signal
# Procedure, shortened: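 Cells were dosed for 24 hours, after which total RNA was reverse-transcribed and reporter sequences amplified, labeled and sized by capillary electrophoresis. Activity was fitted in both directions against DMSO.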
# [3] = target: Estrogen receptor (Homo sapiens) (UniProt P03372); assay: ATG_ERa_TRANS: Attagene TRANS-FACTORIAL HepG2 Assay for human Estrogen Receptor alpha (ERa) (AID 2282970); conditions: HepG2 Attagene TRANS ERa GAL4 reporter, mRNA
# Procedure, shortened: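 Cells: HepG2, transiently transfected. Construct: GAL4-UAS reporter units regulated by exogenous NR-Gal4 chimeras. Time: 24 h. Detection: reporter mRNA by RT-PCR, capillary electrophoresis, fluorescence. Baseline: DMSO, upward fitting.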
# [4] = target: Steroid hormone receptor ERR1 (Homo sapiens) (UniProt P11474); assay: ATG_ERRa_TRANS: Attagene TRANS-FACTORIAL HepG2 Assay for human Estrogen-Related Receptor alpha (ERRa) (AID 2282971); conditions: HepG2 Attagene TRANS reporter, ERRa transactivation
# Procedure, shortened: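 Reporter transcripts from ERRa-Gal4 chimera activity measured in transiently transfected human HepG2 cells 24 hours after dosing, using RT-PCR with 6-FAM primer extension, HpaI digestion and capillary electrophoresis; DMSO is baseline.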
# [5] = target: X-box-binding protein 1 (Homo sapiens) (UniProt P17861); assay: ATG_Xbp1_CIS: Attagene CIS-FACTORIAL HepG2 Assay for human X-box Binding Protein 1 (XBP1) (AID 2282972; active = hit-call score of the fitted dose curve at least 0.9, where 1 is the maximum; inactive = score below 0.9); conditions: HepG2 XBP1 cis-element reporter, Attagene multiplex; actives raise or lower the signal
# Procedure, shortened: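 HepG2, transient MRTU transfection (cis-promoter driven), 24 h compound exposure. Total RNA → oligo(dT) RT → PCR → 6-FAM labeling → HpaI cut → CE. Bidirectional fit vs DMSO.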
# [6] = ATG_M_19_TRANS: Attagene TRANS-FACTORIAL HepG2 Assay for M19 Transcription Factor (Internal Marker) (AID 2282974); conditions: HepG2 Attagene TRANS-FACTORIAL M19 internal marker reporter
# Procedure, shortened: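 After transfection of HepG2 with GAL4-UAS-driven reporter constructs, cells are dosed for 24 h. Total RNA is reverse-transcribed, reporter sequences PCR-amplified and labelled, then HpaI-digested and sized by capillary electrophoresis.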
# [7] = ATG_GAL4_TRANS: Attagene TRANS-FACTORIAL HepG2 Assay for GAL4 (Internal Marker) (AID 2282976); conditions: HepG2 Attagene TRANS GAL4 internal marker reporter
# Procedure, shortened: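 In transfected human HepG2 liver cells dosed 24 h, GAL4 reporter mRNA serves as a baseline marker. Detection by RT-PCR with fluorescent capillary electrophoresis, activity fitted upward relative to DMSO.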
# [8] = target: Glucocorticoid receptor (Homo sapiens) (UniProt P04150); assay: ATG_GR_TRANS: Attagene TRANS-FACTORIAL HepG2 Assay for human Glucocorticoid Receptor (GR) (AID 2282978); conditions: HepG2 Attagene TRANS GR reporter, mRNA transcription;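 note: activators score as hits since higher reporter transcript over DMSO is fitted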
# Procedure, shortened: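 Multiplexed TRANS reporter system, HepG2; 24 h exposure; RNA → oligo(dT) RT → reporter-specific PCR → 6-FAM primer extension → HpaI cut → CE fluorescence. Gain-of-signal vs DMSO.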
# [9] = target: Transcriptional activator Myb (Homo sapiens) (UniProt P10242); assay: ATG_Myb_CIS: Attagene CIS-FACTORIAL HepG2 Assay for human Myeloblastosis (Myb) Proto-Oncogene Transcription Factor (AID 2282986; active = hit-call score of the fitted dose curve at least 0.9, where 1 is the maximum; inactive = score below 0.9); conditions: HepG2 Attagene CIS-FACTORIAL Myb reporter transcription; actives raise or lower the signal
# Procedure, shortened: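 Endogenous transcription factor activity at a Myb-responsive cis element is reported in human liver HepG2 cells after 24 h chemical treatment. Reporter mRNA is detected by RT-PCR and capillary electrophoresis fluorescence, with DMSO as baseline.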
# [10] = ATG_VDRE_CIS: Attagene CIS-FACTORIAL HepG2 Assay for human Vitamin D Receptor Element (VDRE) (AID 2282968; active = hit-call score of the fitted dose curve at least 0.9, where 1 is the maximum; inactive = score below 0.9); conditions: HepG2 VDRE cis-reporter transcription, actives raise or lower the signal
# Procedure, shortened: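 Cell-based multiplexed reporter format in human liver HepG2 cells, 24 h post-dose. Fluorescence from capillary electrophoresis of reporter cDNA gives the signal, with DMSO as negative control and baseline.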
# [11] = target: Oxysterols receptor LXR-beta (Homo sapiens) (UniProt P55055); assay: ATG_LXRb_TRANS: Attagene TRANS-FACTORIAL HepG2 Assay for human Liver X Receptor beta (LXRb) (AID 2282981); conditions: HepG2 Attagene TRANS GAL4-LXRb reporter, mRNA
# Procedure, shortened: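 Gain-of-signal mRNA reporter endpoint, DMSO as negative control. Transiently transfected HepG2 cells carrying the NR-Gal4 chimera and GAL4-UAS reporter units were treated 24 h; transcripts quantified by RT-PCR and capillary electrophoresis fluorescence.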
# [12] = ATG_M_06_TRANS: Attagene TRANS-FACTORIAL HepG2 Assay for M06 Transcription Factor (Internal Marker) (AID 2282983); conditions: HepG2 Attagene TRANS M06 internal marker reporter
# Procedure, shortened: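 Cells: HepG2, transient multi-reporter transfection. Exposure: 24 h. Detection: RT-PCR, 6-FAM labelling, HpaI digestion (2 h, 37 °C), capillary electrophoresis. Baseline: DMSO.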
# [13] = ATG_M_32_TRANS: Attagene TRANS-FACTORIAL HepG2 Assay for M32 Transcription Factor (Internal Marker) (AID 2282984); conditions: HepG2 Attagene TRANS M32 internal marker reporter;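 note: transcript level of a background control reporter unit measured by RT-PCR and capillary electrophoresis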
# Procedure, shortened: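 Capillary electrophoresis of 6-FAM-labelled reporter fragments gives the signal; data fitted for gain over DMSO negative control. Source: HepG2 cells bearing transient multiple reporter transcription units, 24 h exposure.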
# [14] = target: Nuclear receptor subfamily 4 group A member 2 (Homo sapiens) (UniProt P43354); assay: ATG_NURR1_TRANS: Attagene TRANS-FACTORIAL HepG2 Assay for human Nuclear Receptor Related Protein 1 (NURR1) (AID 2282985); conditions: HepG2 Attagene TRANS reporter, mRNA readout
# Procedure, shortened: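 HepG2 / transient MRTU transfection / 24 h compound exposure / RT-PCR + CE fluorescence of reporter mRNA / gain-of-signal vs DMSO.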
# [15] = target: Nuclear receptor subfamily 1 group I member 3 (Homo sapiens) (UniProt Q14994); assay: ATG_CAR_TRANS: Attagene TRANS-FACTORIAL HepG2 Assay for human Constitutive Androstane Receptor (CAR) (AID 2282969); conditions: HepG2 Attagene TRANS-FACTORIAL CAR reporter;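 note: activators raise reporter mRNA above DMSO so AC50 marks induction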
# Procedure, shortened: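 HepG2 cells transiently transfected with GAL4-UAS reporter units; TRANS format reads activity of exogenous chimeric NR-Gal4 protein. After 24 h dosing, reporter mRNA quantified by RT-PCR, 6-FAM labelling and capillary electrophoresis; gain of signal fitted against DMSO.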
# [16] = target: Estrogen-related receptor gamma (Homo sapiens) (UniProt P62508); assay: ATG_ERRg_TRANS: Attagene TRANS-FACTORIAL HepG2 Assay for human Estrogen-Related Receptor gamma (ERRg) (AID 2282977); conditions: HepG2 Attagene TRANS reporter, ERRg transactivation;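 note: hits increase reporter signal over DMSO so potencies reflect activators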
# Procedure, shortened: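 Transient HepG2 transfectants, 24 h compound exposure, GAL4-UAS reporter mRNA by RT-PCR/6-FAM labelling/capillary electrophoresis; positive direction vs DMSO.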
# [17] = target: Bile acid receptor (Homo sapiens) (UniProt Q96RI1); assay: ATG_FXR_TRANS: Attagene TRANS-FACTORIAL HepG2 Assay for Farnesoid X Receptor (FXR) (AID 2282979); conditions: HepG2 Attagene TRANS FXR-GAL4 reporter transcription;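 note: hits raise reporter mRNA above DMSO so AC50 marks FXR activation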
# Procedure, shortened: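 Reporter transcripts from transfected HepG2 cells were measured 24 h after dosing, using RT-PCR with capillary electrophoresis of 6-FAM-labelled fragments. The read-out reflects activity of exogenous FXR-Gal4 chimera on GAL4-UAS units, with induction relative to DMSO.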
# [18] = target: Hepatocyte nuclear factor 4-alpha (Homo sapiens) (UniProt P41235); assay: ATG_HNF4a_TRANS: Attagene TRANS-FACTORIAL HepG2 Assay for human Hepatocyte Nuclear Factor 4 alpha (HNF4a) (AID 2282982); conditions: HepG2 HNF4a transactivation reporter, mRNA readout
# Procedure, shortened: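 Gain-of-signal mRNA induction, relative to DMSO vehicle, was read after 24 h compound treatment of HepG2 cells bearing transfected GAL4-UAS reporters. Detection used RT-PCR, 6-FAM primer extension and capillary electrophoresis.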
# Nuclear receptor subfamily 4 group A member 2 (Homo sapiens), sequence (P43354 whole entry, looked up): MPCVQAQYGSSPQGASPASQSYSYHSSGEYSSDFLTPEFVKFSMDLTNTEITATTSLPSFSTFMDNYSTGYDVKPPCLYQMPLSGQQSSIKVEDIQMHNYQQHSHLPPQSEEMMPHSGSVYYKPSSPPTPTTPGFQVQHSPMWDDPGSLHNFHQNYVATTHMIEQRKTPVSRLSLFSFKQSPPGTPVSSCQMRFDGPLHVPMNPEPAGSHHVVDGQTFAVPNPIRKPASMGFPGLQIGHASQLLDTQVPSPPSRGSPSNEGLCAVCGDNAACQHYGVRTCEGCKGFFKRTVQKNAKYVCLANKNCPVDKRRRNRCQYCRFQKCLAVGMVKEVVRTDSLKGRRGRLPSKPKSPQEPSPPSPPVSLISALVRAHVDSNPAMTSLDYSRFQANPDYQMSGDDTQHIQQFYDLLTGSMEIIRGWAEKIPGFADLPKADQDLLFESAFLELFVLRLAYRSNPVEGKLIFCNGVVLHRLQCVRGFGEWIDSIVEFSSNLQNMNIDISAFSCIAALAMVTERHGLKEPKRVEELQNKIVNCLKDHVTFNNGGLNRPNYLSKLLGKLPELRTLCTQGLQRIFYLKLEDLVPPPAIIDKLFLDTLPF
# Bile acid receptor (Homo sapiens), sequence (Q96RI1 whole entry, looked up, the tested form may be a part): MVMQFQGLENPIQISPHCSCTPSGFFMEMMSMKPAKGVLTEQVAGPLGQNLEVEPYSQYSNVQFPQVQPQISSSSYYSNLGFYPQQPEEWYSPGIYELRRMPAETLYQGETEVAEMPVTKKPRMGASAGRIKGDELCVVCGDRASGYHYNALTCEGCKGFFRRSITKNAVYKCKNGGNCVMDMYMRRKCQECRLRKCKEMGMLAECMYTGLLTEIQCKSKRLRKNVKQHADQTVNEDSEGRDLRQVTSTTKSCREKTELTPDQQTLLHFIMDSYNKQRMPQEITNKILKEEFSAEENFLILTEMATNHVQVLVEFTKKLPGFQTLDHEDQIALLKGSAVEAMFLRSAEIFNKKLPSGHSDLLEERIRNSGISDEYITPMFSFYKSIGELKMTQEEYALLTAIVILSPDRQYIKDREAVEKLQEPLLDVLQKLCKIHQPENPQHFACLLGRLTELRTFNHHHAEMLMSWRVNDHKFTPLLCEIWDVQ
# Oxysterols receptor LXR-beta (Homo sapiens), sequence (P55055 whole entry, looked up, the tested form may be a part): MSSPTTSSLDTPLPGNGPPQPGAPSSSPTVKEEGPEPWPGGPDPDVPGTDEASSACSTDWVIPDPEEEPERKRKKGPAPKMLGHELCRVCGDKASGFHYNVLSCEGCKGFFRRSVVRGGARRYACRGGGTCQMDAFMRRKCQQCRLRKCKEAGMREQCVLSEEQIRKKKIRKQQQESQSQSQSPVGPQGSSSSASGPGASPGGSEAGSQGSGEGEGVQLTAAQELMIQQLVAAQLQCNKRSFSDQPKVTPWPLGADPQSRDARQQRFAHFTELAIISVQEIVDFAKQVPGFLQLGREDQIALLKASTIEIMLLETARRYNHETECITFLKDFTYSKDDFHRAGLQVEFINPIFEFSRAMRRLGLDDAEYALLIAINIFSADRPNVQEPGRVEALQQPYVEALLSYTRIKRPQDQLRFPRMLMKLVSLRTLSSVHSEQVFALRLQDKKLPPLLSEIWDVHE
# Estrogen-related receptor gamma (Homo sapiens), sequence (P62508 whole entry, looked up, the tested form may be a part): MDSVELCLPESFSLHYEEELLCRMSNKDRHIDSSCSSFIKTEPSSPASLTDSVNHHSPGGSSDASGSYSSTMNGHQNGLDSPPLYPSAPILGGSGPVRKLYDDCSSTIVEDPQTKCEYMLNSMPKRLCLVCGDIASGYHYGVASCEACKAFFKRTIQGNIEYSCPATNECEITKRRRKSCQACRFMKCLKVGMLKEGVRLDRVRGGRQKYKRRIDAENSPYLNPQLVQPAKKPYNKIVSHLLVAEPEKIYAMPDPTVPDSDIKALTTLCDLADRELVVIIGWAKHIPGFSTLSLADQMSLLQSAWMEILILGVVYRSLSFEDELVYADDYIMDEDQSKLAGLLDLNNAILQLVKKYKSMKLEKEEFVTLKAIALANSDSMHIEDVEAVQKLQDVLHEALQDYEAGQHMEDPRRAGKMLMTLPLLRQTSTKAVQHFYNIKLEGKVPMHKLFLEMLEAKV
# X-box-binding protein 1 (Homo sapiens), sequence (P17861 whole entry, looked up): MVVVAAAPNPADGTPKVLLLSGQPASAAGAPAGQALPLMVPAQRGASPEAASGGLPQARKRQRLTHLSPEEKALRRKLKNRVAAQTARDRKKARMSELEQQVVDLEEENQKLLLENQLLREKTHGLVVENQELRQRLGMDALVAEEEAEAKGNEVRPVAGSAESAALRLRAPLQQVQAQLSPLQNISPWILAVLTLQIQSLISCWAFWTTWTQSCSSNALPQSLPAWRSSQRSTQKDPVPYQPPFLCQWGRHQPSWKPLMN
# Transcriptional activator Myb (Homo sapiens), sequence (P10242 whole entry, looked up): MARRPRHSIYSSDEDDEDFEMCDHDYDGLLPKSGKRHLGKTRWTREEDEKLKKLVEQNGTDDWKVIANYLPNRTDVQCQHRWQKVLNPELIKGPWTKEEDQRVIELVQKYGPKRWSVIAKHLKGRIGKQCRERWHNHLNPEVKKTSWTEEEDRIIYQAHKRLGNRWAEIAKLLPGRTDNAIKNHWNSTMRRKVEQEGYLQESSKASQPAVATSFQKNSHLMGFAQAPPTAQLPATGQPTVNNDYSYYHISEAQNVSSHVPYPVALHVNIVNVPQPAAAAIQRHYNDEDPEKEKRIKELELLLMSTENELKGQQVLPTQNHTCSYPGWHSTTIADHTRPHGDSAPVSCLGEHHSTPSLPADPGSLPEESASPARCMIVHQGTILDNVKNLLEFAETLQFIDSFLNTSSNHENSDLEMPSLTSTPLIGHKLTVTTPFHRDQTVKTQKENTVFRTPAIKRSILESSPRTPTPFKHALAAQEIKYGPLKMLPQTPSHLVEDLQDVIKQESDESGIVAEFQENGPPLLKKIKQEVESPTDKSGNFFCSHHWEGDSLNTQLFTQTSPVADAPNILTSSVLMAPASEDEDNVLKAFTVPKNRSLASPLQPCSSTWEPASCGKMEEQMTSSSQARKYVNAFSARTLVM
# Glucocorticoid receptor (Homo sapiens), sequence (P04150 whole entry, looked up): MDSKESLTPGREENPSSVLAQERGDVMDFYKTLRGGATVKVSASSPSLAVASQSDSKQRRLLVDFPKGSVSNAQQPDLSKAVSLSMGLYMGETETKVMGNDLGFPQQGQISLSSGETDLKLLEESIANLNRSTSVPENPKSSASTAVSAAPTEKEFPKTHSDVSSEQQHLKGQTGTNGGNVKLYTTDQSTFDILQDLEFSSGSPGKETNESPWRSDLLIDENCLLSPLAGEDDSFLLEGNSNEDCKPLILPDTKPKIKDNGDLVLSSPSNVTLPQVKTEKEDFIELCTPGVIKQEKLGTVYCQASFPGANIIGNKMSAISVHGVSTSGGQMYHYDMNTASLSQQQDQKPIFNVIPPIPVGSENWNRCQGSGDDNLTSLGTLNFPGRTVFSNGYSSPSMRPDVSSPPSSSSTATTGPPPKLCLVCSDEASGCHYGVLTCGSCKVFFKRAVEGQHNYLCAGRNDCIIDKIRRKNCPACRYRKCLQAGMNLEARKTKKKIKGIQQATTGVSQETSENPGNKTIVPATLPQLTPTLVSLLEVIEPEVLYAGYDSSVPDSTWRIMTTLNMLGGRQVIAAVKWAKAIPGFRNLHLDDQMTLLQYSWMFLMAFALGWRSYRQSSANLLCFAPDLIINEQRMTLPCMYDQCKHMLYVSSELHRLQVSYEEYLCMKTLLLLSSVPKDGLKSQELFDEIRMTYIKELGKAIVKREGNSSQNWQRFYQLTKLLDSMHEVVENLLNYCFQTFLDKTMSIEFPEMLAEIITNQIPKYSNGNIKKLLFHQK
# Hepatocyte nuclear factor 4-alpha (Homo sapiens), sequence (P41235 whole entry, looked up, the tested form may be a part): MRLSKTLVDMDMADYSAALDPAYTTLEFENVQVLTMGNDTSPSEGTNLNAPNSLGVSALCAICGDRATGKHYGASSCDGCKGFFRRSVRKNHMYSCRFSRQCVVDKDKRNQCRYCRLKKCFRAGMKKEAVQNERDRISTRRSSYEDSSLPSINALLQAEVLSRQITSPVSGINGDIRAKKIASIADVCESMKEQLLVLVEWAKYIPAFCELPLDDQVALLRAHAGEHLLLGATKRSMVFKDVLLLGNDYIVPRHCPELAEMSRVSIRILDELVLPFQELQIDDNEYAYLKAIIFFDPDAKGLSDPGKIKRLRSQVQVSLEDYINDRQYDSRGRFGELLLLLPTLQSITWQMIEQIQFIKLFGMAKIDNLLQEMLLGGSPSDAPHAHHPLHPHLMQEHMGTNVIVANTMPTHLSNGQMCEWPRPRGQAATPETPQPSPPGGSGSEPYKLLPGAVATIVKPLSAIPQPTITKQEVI
# Estrogen receptor (Homo sapiens), sequence (P03372 whole entry, looked up, the tested form may be a part): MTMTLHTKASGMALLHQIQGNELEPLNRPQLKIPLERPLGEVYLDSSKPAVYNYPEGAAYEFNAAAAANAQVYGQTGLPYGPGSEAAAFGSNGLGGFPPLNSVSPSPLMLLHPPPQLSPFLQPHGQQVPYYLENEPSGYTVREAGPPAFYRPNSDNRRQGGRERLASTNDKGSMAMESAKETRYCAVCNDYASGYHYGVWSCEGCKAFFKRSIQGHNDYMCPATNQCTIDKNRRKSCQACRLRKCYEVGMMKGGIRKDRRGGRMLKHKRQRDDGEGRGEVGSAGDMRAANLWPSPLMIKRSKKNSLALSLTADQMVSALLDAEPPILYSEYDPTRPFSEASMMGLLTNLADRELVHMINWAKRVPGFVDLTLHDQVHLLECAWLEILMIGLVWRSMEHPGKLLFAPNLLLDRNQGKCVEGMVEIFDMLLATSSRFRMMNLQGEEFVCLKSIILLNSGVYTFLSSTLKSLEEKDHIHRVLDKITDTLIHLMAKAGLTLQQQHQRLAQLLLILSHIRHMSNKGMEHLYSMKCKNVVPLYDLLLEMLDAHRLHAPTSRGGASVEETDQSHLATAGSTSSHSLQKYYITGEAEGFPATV
compound,measurement,setting,value
Cc1ccc(O)c(C)c1,outcome,[1],inactive
same,outcome,[2],inactive
same,outcome,[3],inactive
same,outcome,[4],inactive
same,outcome,[5],inactive
same,outcome,[6],inactive
same,outcome,[7],inactive
same,outcome,[8],inactive
same,outcome,[9],inactive
COS(=O)(=O)OC,outcome,[1],inactive
same,outcome,[2],inactive
same,outcome,[10],inactive
same,outcome,[5],inactive
same,outcome,[11],inactive
same,outcome,[12],inactive
same,outcome,[13],inactive
same,outcome,[14],inactive
same,outcome,[9],inactive
CC#Cc1cc(C)nc(Nc2ccccc2)n1,outcome,[1],inactive
same,outcome,[2],inactive
same,AC50,[10],65.6 µM (active)
same,outcome,[5],inactive
same,outcome,[8],inactive
same,outcome,[11],inactive
same,outcome,[12],inactive
same,outcome,[13],inactive
same,outcome,[14],inactive
same,outcome,[9],inactive
CCCCCCOC(=O)c1ccccc1C(=O)OCCCCCC,outcome,[1],inactive
same,outcome,[2],inactive
same,outcome,[15],inactive
same,outcome,[3],inactive
same,outcome,[5],inactive
same,outcome,[7],inactive
same,outcome,[8],inactive
same,outcome,[12],inactive
same,outcome,[14],inactive
same,outcome,[9],inactive
Oc1ccc(Cl)cc1Cl,outcome,[1],inactive
same,outcome,[2],inactive
same,outcome,[10],inactive
same,AC50,[3],64 µM (active)
same,outcome,[16],inactive
same,outcome,[17],inactive
same,outcome,[11],inactive
same,outcome,[18],inactive
same,outcome,[12],inactive
same,outcome,[13],inactive
same,outcome,[14],inactive
same,outcome,[9],inactive
Nn1cnnc1,outcome,[1],inactive
same,outcome,[2],inactive
same,outcome,[10],inactive
same,AC50,[3],26 µM (active)
same,outcome,[8],inactive
same,outcome,[11],inactive
same,outcome,[12],inactive
same,outcome,[9],inactive
N#Cc1ccc(N(CC(N)=O)CC(F)(F)F)cc1C(F)(F)F,outcome,[1],inactive
same,outcome,[2],inactive
same,outcome,[10],inactive
same,outcome,[3],inactive
same,outcome,[6],inactive
same,outcome,[7],inactive
same,outcome,[9],inactive
C[C@]12CCC(=O)C=C1CC[C@@H]1[C@@H]2CC[C@]2(C)C(=O)CC[C@@H]12,outcome,[1],inactive
same,outcome,[2],inactive
same,AC50,[3],65.1 nM (active) and 9.14 nM (active) and 9.25 nM (active)
same,outcome,[7],inactive
same,outcome,[16],inactive
same,outcome,[17],inactive
same,outcome,[11],inactive
same,outcome,[18],inactive
same,outcome,[12],inactive
same,outcome,[13],inactive
same,outcome,[14],inactive
same,outcome,[9],inactive
Cc1cc(O)ccc1Cl,outcome,[1],inactive
same,outcome,[2],inactive
same,outcome,[10],inactive
same,AC50,[3],40.4 µM (active)
same,outcome,[5],inactive
same,outcome,[6],inactive
same,outcome,[16],inactive
same,outcome,[8],inactive
same,outcome,[17],inactive
same,outcome,[18],inactive
same,outcome,[12],inactive
same,outcome,[9],inactive
